Common to all, as to experiment: PBM; 200 nM protein, PBS
What all share (conditions): dsDNA, one strand shown

The target in experiment [1] is ALX4 (Homo sapiens, UniProt Q9H161 200-286).
Experiment [2] has as its target ALX4 (Homo sapiens, UniProt Q9H161 200-286, Q225E).
The target of experiment [3] is MSX2 (Homo sapiens, UniProt P35548 130-214, R199I).
The target in experiment [4] is MSX2 (Homo sapiens, UniProt P35548 130-214).
The target of experiment [5] is MSX2 (Homo sapiens, UniProt P35548 130-214, F161Y).
The target in experiment [6] is PROP1 (Homo sapiens, UniProt O75360 56-141).
Experiment [7] concerns the target PROP1 (Homo sapiens, UniProt O75360 56-141, R99H).
Experiment [8] addresses PROP1 (Homo sapiens, UniProt O75360 56-141, F88S).
For experiment [9], the target named is T1, PAX4 (Homo sapiens, UniProt O43316 9-242, R200K).
T1 sequence: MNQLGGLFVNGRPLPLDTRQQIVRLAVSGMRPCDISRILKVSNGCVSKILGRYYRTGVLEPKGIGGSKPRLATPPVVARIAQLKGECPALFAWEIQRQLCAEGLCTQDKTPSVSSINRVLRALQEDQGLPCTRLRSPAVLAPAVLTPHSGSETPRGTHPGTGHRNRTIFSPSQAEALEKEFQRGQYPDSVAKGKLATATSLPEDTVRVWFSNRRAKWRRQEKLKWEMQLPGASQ

For experiment [10], the target named is PRRX1 (Homo sapiens, UniProt P54821 80-166, F113S).
Experiment [11] deals with T2, PAX4 (Homo sapiens, UniProt O43316 9-242).
T2 sequence: T1 sequence with K192R

Experiment [12] concerns the target HOXA2 (Homo sapiens, UniProt O43364 129-215, R185T).
Experiment [13] addresses T3, PAX4 (Homo sapiens, UniProt O43316 9-242, R200Q).
T3 sequence: T1 sequence with K192Q

Experiment [14] has as its target HOXA2 (Homo sapiens, UniProt O43364 129-215, R185K).
Experiment [15] deals with T4, PAX4 (Homo sapiens, UniProt O43316 9-242, F177V).
T4 sequence: T1 sequence with F169V, K192R

Experiment [16] has as its target T5, PAX4 (Homo sapiens, UniProt O43316 9-242, F177Y).
T5 sequence: T1 sequence with F169Y, K192R

Experiment [17] addresses T6, PAX4 (Homo sapiens, UniProt O43316 9-242, R227W).
T6 sequence: T1 sequence with K192R, R219W

The target of experiment [18] is HOXA2 (Homo sapiens, UniProt O43364 129-215, Y150S).
For experiment [19], the target named is PRRX1 (Homo sapiens, UniProt P54821 80-166).
In experiment [20] the target is HOXA2 (Homo sapiens, UniProt O43364 129-215).
Experiment [21] concerns the target ALX1 (Homo sapiens, UniProt Q15699 118-204, L144V).
Experiment [22] concerns the target PITX2 (Homo sapiens, UniProt Q99697 72-157).
In experiment [23] the target is ALX1 (Homo sapiens, UniProt Q15699 118-204, L144R).
Experiment [24] has as its target ALX1 (Homo sapiens, UniProt Q15699 118-204).
Experiment [25] addresses HOXB6 (Homo sapiens, UniProt P17509 132-218, K202E).
The target in experiment [26] is ALX3 (Homo sapiens, UniProt O95076 139-225, N203Q).
Experiment [27] has as its target ALX3 (Homo sapiens, UniProt O95076 139-225, N203S).

Positions count from the first letter of the chain named.

ALX4 (Homo sapiens, UniProt Q9H161 200-286), sequence (Q9H161 200-286): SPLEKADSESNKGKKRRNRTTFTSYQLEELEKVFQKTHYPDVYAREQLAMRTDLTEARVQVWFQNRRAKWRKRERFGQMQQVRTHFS
ALX4 (Homo sapiens, UniProt Q9H161 200-286, Q225E), sequence (Q9H161 200-286 Q225E): as the sequence (Q9H161 200-286) above, with Q26E counted along it
MSX2 (Homo sapiens, UniProt P35548 130-214, R199I), sequence (P35548 130-214 R199I): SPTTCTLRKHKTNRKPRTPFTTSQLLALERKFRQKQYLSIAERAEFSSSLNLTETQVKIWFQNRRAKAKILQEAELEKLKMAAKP
PROP1 (Homo sapiens, UniProt O75360 56-141), sequence (O75360 56-141): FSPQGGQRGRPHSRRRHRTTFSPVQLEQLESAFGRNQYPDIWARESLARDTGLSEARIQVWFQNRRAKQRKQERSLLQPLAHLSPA
PRRX1 (Homo sapiens, UniProt P54821 80-166), sequence (P54821 80-166): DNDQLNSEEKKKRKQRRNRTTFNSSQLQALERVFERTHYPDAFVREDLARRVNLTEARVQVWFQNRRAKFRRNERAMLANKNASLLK
MSX2 (Homo sapiens, UniProt P35548 130-214, F161Y), sequence (P35548 130-214 F161Y): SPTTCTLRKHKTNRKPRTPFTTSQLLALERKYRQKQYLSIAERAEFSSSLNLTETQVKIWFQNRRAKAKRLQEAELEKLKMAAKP
ALX1 (Homo sapiens, UniProt Q15699 118-204), sequence (Q15699 118-204): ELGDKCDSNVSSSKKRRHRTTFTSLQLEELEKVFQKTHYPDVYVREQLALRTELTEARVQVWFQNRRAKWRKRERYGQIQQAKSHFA
MSX2 (Homo sapiens, UniProt P35548 130-214), sequence (P35548 130-214): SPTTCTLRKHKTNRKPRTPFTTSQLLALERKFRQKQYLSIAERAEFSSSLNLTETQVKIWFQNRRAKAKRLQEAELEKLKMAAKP
PRRX1 (Homo sapiens, UniProt P54821 80-166, F113S), sequence (P54821 80-166 F113S): as the sequence (P54821 80-166) above, with F34S counted along it
PROP1 (Homo sapiens, UniProt O75360 56-141, F88S), sequence (O75360 56-141 F88S): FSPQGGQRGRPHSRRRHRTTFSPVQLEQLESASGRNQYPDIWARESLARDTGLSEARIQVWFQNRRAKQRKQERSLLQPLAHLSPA
PROP1 (Homo sapiens, UniProt O75360 56-141, R99H), sequence (O75360 56-141 R99H): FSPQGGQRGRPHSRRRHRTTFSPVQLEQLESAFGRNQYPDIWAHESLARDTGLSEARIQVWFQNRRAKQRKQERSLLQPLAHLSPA
ALX1 (Homo sapiens, UniProt Q15699 118-204, L144R), sequence (Q15699 118-204 L144R): as the sequence (Q15699 118-204) above, with L27R counted along it
ALX1 (Homo sapiens, UniProt Q15699 118-204, L144V), sequence (Q15699 118-204 L144V): as the sequence (Q15699 118-204) above, with L27V counted along it
ALX3 (Homo sapiens, UniProt O95076 139-225, N203Q), sequence (O95076 139-225 N203Q): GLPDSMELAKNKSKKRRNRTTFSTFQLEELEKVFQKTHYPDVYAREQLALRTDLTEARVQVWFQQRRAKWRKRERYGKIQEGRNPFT
HOXA2 (Homo sapiens, UniProt O43364 129-215, R185K), sequence (O43364 129-215 R185K): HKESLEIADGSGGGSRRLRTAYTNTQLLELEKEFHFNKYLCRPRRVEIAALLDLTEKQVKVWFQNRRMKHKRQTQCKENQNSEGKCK
HOXA2 (Homo sapiens, UniProt O43364 129-215, R185T), sequence (O43364 129-215 R185T): as the sequence (O43364 129-215 R185K) above, with K57T counted along it
HOXB6, sequence (P17509 132-218 K202E): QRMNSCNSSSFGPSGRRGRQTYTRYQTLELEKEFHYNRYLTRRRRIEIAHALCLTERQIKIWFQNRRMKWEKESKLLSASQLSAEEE
HOXA2 (Homo sapiens, UniProt O43364 129-215, Y150S), sequence (O43364 129-215 Y150S): as the sequence (O43364 129-215 R185K) above, with Y22S, K57R counted along it
ALX3 (Homo sapiens, UniProt O95076 139-225, N203S), sequence (O95076 139-225 N203S): as the sequence (O95076 139-225 N203Q) above, with Q65S counted along it
HOXA2 (Homo sapiens, UniProt O43364 129-215), sequence (O43364 129-215): as the sequence (O43364 129-215 R185K) above, with K57R counted along it

As to AGGAGGCG, the binding signal is 8.14 upbm affinity estimate (log intensity, higher = more binding, comparable within an allelic series) in [1]; 8.12 upbm affinity estimate (log intensity, higher = more binding, comparable within an allelic series) in experiment [2]; 9.45 upbm affinity estimate (log intensity, higher = more binding, comparable within an allelic series) in experiment [3]; 9.43 upbm affinity estimate (log intensity, higher = more binding, comparable within an allelic series) in experiment [4]; 9.49 upbm affinity estimate (log intensity, higher = more binding, comparable within an allelic series) in experiment [5].
On to TGCCAGCA, for which the binding signal in experiment [1] was 8.19 upbm affinity estimate (log intensity, higher = more binding, comparable within an allelic series); in experiment [2] it was 8.28 upbm affinity estimate (log intensity, higher = more binding, comparable within an allelic series); in experiment [6] it was 6.8 upbm affinity estimate (log intensity, higher = more binding, comparable within an allelic series); in experiment [7], 6.79 upbm affinity estimate (log intensity, higher = more binding, comparable within an allelic series); in experiment [8] it was 6.93 upbm affinity estimate (log intensity, higher = more binding, comparable within an allelic series).
Turning to GCTGCAGC, the binding signal is 9.33 upbm affinity estimate (log intensity, higher = more binding, comparable within an allelic series) in [9]; 9.31 upbm affinity estimate (log intensity, higher = more binding, comparable within an allelic series) in [10]; 9.16 upbm affinity estimate (log intensity, higher = more binding, comparable within an allelic series) in experiment [11]; 7.32 upbm affinity estimate (log intensity, higher = more binding, comparable within an allelic series) in [12]; 9.55 upbm affinity estimate (log intensity, higher = more binding, comparable within an allelic series) in experiment [3]; 9.38 upbm affinity estimate (log intensity, higher = more binding, comparable within an allelic series) in [13]. Further, the binding signal in [14] is 10.3 upbm affinity estimate (log intensity, higher = more binding, comparable within an allelic series); in experiment [15], 9.33 upbm affinity estimate (log intensity, higher = more binding, comparable within an allelic series); in experiment [4], 9.49 upbm affinity estimate (log intensity, higher = more binding, comparable within an allelic series); in experiment [16] it was 9.42 upbm affinity estimate (log intensity, higher = more binding, comparable within an allelic series); in experiment [5] it was 9.48 upbm affinity estimate (log intensity, higher = more binding, comparable within an allelic series); in [17] it was 9.46 upbm affinity estimate (log intensity, higher = more binding, comparable within an allelic series). For the same sequence, the binding signal was 10.6 upbm affinity estimate (log intensity, higher = more binding, comparable within an allelic series) in [18]; 9.11 upbm affinity estimate (log intensity, higher = more binding, comparable within an allelic series) in [19]; 6.95 upbm affinity estimate (log intensity, higher = more binding, comparable within an allelic series) in experiment [20].
For the sequence ATAATTTG, the binding signal is 11.6 upbm affinity estimate (log intensity, higher = more binding, comparable within an allelic series) in experiment [9]; 10.9 upbm affinity estimate (log intensity, higher = more binding, comparable within an allelic series) in [10]; 12.1 upbm affinity estimate (log intensity, higher = more binding, comparable within an allelic series) in experiment [11]; 12 upbm affinity estimate (log intensity, higher = more binding, comparable within an allelic series) in experiment [13]; 10.5 upbm affinity estimate (log intensity, higher = more binding, comparable within an allelic series) in experiment [15]; 10.9 upbm affinity estimate (log intensity, higher = more binding, comparable within an allelic series) in experiment [16]. Moreover, the binding signal in experiment [17] was 11 upbm affinity estimate (log intensity, higher = more binding, comparable within an allelic series); in [19] it was 13.2 upbm affinity estimate (log intensity, higher = more binding, comparable within an allelic series).
Turning to GAGGACTC, the binding signal in experiment [1] was 8.06 upbm affinity estimate (log intensity, higher = more binding, comparable within an allelic series); in experiment [2] it was 8.19 upbm affinity estimate (log intensity, higher = more binding, comparable within an allelic series); in [21], 6.41 upbm affinity estimate (log intensity, higher = more binding, comparable within an allelic series); in [22] it was 7.89 upbm affinity estimate (log intensity, higher = more binding, comparable within an allelic series); in [23], 6.53 upbm affinity estimate (log intensity, higher = more binding, comparable within an allelic series); in experiment [24], 6.39 upbm affinity estimate (log intensity, higher = more binding, comparable within an allelic series).
Take CCCGGAAG: the binding signal in [1] was 7.9 upbm affinity estimate (log intensity, higher = more binding, comparable within an allelic series); in [2], 8.04 upbm affinity estimate (log intensity, higher = more binding, comparable within an allelic series).
With CACAGCTC, the binding signal in experiment [1] is 7.95 upbm affinity estimate (log intensity, higher = more binding, comparable within an allelic series); in [2] it was 8.26 upbm affinity estimate (log intensity, higher = more binding, comparable within an allelic series); in [6] it was 6.72 upbm affinity estimate (log intensity, higher = more binding, comparable within an allelic series); in experiment [7], 6.77 upbm affinity estimate (log intensity, higher = more binding, comparable within an allelic series); in experiment [8] it was 6.99 upbm affinity estimate (log intensity, higher = more binding, comparable within an allelic series).
Regarding CATATTAA, the binding signal in experiment [9] is 11.8 upbm affinity estimate (log intensity, higher = more binding, comparable within an allelic series); in [11], 12.1 upbm affinity estimate (log intensity, higher = more binding, comparable within an allelic series); in experiment [25] it was 10 upbm affinity estimate (log intensity, higher = more binding, comparable within an allelic series); in [26] it was 8.63 upbm affinity estimate (log intensity, higher = more binding, comparable within an allelic series); in experiment [13] it was 11.8 upbm affinity estimate (log intensity, higher = more binding, comparable within an allelic series); in [15], 10.8 upbm affinity estimate (log intensity, higher = more binding, comparable within an allelic series). The binding signal in experiment [16] was 11 upbm affinity estimate (log intensity, higher = more binding, comparable within an allelic series); in experiment [17], 11 upbm affinity estimate (log intensity, higher = more binding, comparable within an allelic series); in experiment [27], 8.71 upbm affinity estimate (log intensity, higher = more binding, comparable within an allelic series).
For ATAGAGAT, the binding signal was 10.5 upbm affinity estimate (log intensity, higher = more binding, comparable within an allelic series) in [9] and 10.6 upbm affinity estimate (log intensity, higher = more binding, comparable within an allelic series) in experiment [11].
For the sequence AAATTAGT, the binding signal in experiment [1] is 13.5 upbm affinity estimate (log intensity, higher = more binding, comparable within an allelic series); in [2], 12.5 upbm affinity estimate (log intensity, higher = more binding, comparable within an allelic series); in experiment [21], 11.4 upbm affinity estimate (log intensity, higher = more binding, comparable within an allelic series); in experiment [13], 12 upbm affinity estimate (log intensity, higher = more binding, comparable within an allelic series); in [23] it was 10.9 upbm affinity estimate (log intensity, higher = more binding, comparable within an allelic series); in experiment [17] it was 10.9 upbm affinity estimate (log intensity, higher = more binding, comparable within an allelic series). For the same sequence, the binding signal in experiment [24] is 12.1 upbm affinity estimate (log intensity, higher = more binding, comparable within an allelic series).

The values are drawn from article PMC11006913.
